In PubChem BioAssay AID1159580 (chemical genetic matrix, 2015):
In all, about 5,500 compounds went through this assay and about 2,000 (36%) were called active. Roughly 18% stayed inconclusive and do not appear here. Rule as the data show it: active = normalized growth mostly below about 0.91 (no sharp cut-off); inconclusive = no clear call, values can overlap the other calls; inactive = mostly above about 0.92. The list shows a part of the results.

Assay: chemical genetic growth profiling, strain panel (AID 1159580);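 also: tested at 20 µM; growth read once vehicle control cultures reached saturation at 30 °C; 1 = growth at the plate median or of vehicle wells; lower values mean less growth of the strain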
Details: S. cerevisiae deletion strains, growth OD

Measured: normalized growth

CC1(C)CC[C@@]2(C(=O)O)C(C1)C1=CCC3[C@@]4(C)CC[C@H](O)C(C)(C)C4CC[C@@]3(C)[C@]1(C)C[C@@H]2O (stereo not given in full)
inactive: locus YAL013W, strain DEP1, stronger effect = lower value 1.02 | locus YAL021C, strain ccr4, stronger effect = lower value 1.01 | locus YAL026C, strain drs2, stronger effect = lower value 1.01 | locus YAL030W, strain snc1, stronger effect = lower value 1.01 | locus YBL061C, strain skt5, stronger effect = lower value 1.03 | locus YBR009C, strain hhf1, stronger effect = lower value 1.01 | locus YBR021W, strain FUR4, stronger effect = lower value 0.996 | locus YBR023C, strain chs3, stronger effect = lower value 1.02 | locus YBR171W, strain sec66, stronger effect = lower value 1.02 | locus YBR229C, strain ROT2, stronger effect = lower value 1.03 | locus YBR231C, strain swc5, stronger effect = lower value 1.03 | locus YBR279W, strain paf1, stronger effect = lower value 1.02 | locus YCL011C, strain gbp2, stronger effect = lower value 1.02 | locus YCL016C, strain dcc1, stronger effect = lower value 1.02 | locus YCL029C, strain bik1, stronger effect = lower value 0.992 | locus YCL061C, strain MRC1, stronger effect = lower value 1.01 | locus YCL069W, strain vba3, stronger effect = lower value 1.01 | locus YCR088W, strain abp1, stronger effect = lower value 1.01 | locus YDL005C, strain med2, stronger effect = lower value 1.01 | locus YDL035C, strain GPR1, stronger effect = lower value 1 | locus YDL040C, strain nat1, stronger effect = lower value 1.02 | locus YDL074C, strain BRE1, stronger effect = lower value 1 | locus YDL185W, strain tfp1, stronger effect = lower value 1.02 | locus YDL192W, strain arf1, stronger effect = lower value 1.05 | locus YDR001C, strain nth1, stronger effect = lower value 1.01 | locus YDR069C, strain doa4, stronger effect = lower value 1.05 | locus YDR101C, strain arx1, stronger effect = lower value 1.02 | locus YDR150W, strain NUM1, stronger effect = lower value 1.03 | locus YDR159W, strain sac3, stronger effect = lower value 0.953 | locus YDR162C, strain NBP2, stronger effect = lower value 1.01 | locus YDR195W, strain ref2 0.952 | locus YDR297W, strain sur2, stronger effect = lower value 1.01 | locus YDR318W, strain mcm21, stronger effect = lower value 1.03 | locus YDR334W, strain swr1, stronger effect = lower value 1.01 | locus YDR335W, strain msn5, stronger effect = lower value 1.02 | locus YDR388W, stronger effect = lower value 1.03 | locus YDR392W, strain spt3, stronger effect = lower value 1.01 | locus YDR502C, strain sam2, stronger effect = lower value 1.05 | locus YEL003W, strain gim4, stronger effect = lower value 1.03 | locus YEL037C, strain rad23, stronger effect = lower value 1.02 | locus YEL061C, strain CIN8 (second series), stronger effect = lower value 1.02 | locus YEL061C, strain CIN8, stronger effect = lower value 1.02 | locus YER015W, strain faa2, stronger effect = lower value 1.03 | locus YER016W, strain bim1, stronger effect = lower value 1 | locus YER110C, stronger effect = lower value 1.03 | locus YER111C, strain swi4, stronger effect = lower value 1.01 | locus YER155C, strain BEM2 (second series), stronger effect = lower value 1 | locus YER155C, strain BEM2, stronger effect = lower value 1.03 | locus YER167W, strain BCK2, stronger effect = lower value 1.04 | locus YFR010W, strain ubp6, stronger effect = lower value 1.04 | locus YGL078C, strain dbp3, stronger effect = lower value 1.03 | locus YGL167C, strain pmr1, stronger effect = lower value 1.01 | locus YGL173C, strain kem1, stronger effect = lower value 1.01 | locus YGL227W, strain vid30, stronger effect = lower value 1.01 | locus YGL240W, strain doc1, stronger effect = lower value 1 | locus YGL248W, strain PDE1, stronger effect = lower value 1.02 | locus YGL253W, strain hxk2, stronger effect = lower value 1.02 | locus YGR078C, strain PAC10, stronger effect = lower value 1.05 | locus YGR135W, strain pre9, stronger effect = lower value 1.05 | locus YGR252W, strain gcn5, stronger effect = lower value 1.07 | locus YHR013C, strain ard1, stronger effect = lower value 1.1 | locus YHR027C, strain rpn1, stronger effect = lower value 1.02 | locus YHR030C, strain SLT2, stronger effect = lower value 1.04 | locus YHR079C, strain IRE1 (second series), stronger effect = lower value 1.01 | locus YHR094C, strain hxt1, stronger effect = lower value 1.02 | locus YHR129C, strain ARP1, stronger effect = lower value 1.04 | locus YHR142W, strain chs7, stronger effect = lower value 1.03 | locus YHR200W, strain rpn10, stronger effect = lower value 1.04 | locus YIL066C, strain RNR3, stronger effect = lower value 1.05 | locus YIL073C, strain SPO22, stronger effect = lower value 1.15 | locus YIL125W, strain kgd1, stronger effect = lower value 1.02 | locus YJL092W, strain hpr5, stronger effect = lower value 1.01 | locus YJL095W, strain BCK1 (second series), stronger effect = lower value 1.01 | locus YJL095W, strain BCK1, stronger effect = lower value 0.973 | locus YJL115W, strain asf1, stronger effect = lower value 1.02 | locus YJL129C, strain trk1, stronger effect = lower value 1.02 | locus YJL134W, strain LCB3, stronger effect = lower value 1.02 | locus YJL154C, strain vps35, stronger effect = lower value 1 | locus YJL164C, strain tpk1, stronger effect = lower value 1.03 | locus YJL166W, strain qcr8, stronger effect = lower value 1.01 | locus YJL168C, strain set2, stronger effect = lower value 1.04 | locus YJL187C, strain SWE1 (second series), stronger effect = lower value 1.02 | locus YJL187C, strain SWE1, stronger effect = lower value 1.01 | locus YJR043C, strain POL32, stronger effect = lower value 1.02 | locus YKL160W, strain elf1, stronger effect = lower value 0.995 | locus YKL190W, strain CNB1, stronger effect = lower value 1.03 | locus YKR001C, strain vps1, stronger effect = lower value 1.03 | locus YKR026C, strain gcn3, stronger effect = lower value 0.988 | locus YKR091W, strain srl3, stronger effect = lower value 1.01 | locus YLL001W, strain dnm1, stronger effect = lower value 1.02 | locus YLL026W, stronger effect = lower value 1.01 | locus YLL041C, strain sdh2, stronger effect = lower value 1.01 | locus YLR027C, strain aat2, stronger effect = lower value 1.02 | locus YLR039C, strain RIC1, stronger effect = lower value 0.866 | locus YLR058C, strain SHM2, stronger effect = lower value 1.03 | locus YLR102C, strain apc9, stronger effect = lower value 1.02 | locus YLR221C, strain rsa3, stronger effect = lower value 1.02 | locus YLR258W, strain gsy2, stronger effect = lower value 1.01 | locus YLR262C, strain YPT6 (second series), stronger effect = lower value 0.871 | locus YLR262C, strain YPT6, stronger effect = lower value 0.827 | locus YLR268W, strain sec22, stronger effect = lower value 1.01 | locus YLR320W, strain mms22, stronger effect = lower value 1.02 | locus YLR330W, strain CHS5, stronger effect = lower value 1.03 | locus YLR342W, strain FKS1 (second series), stronger effect = lower value 0.97 | locus YLR342W, strain FKS1, stronger effect = lower value 1.02 | locus YLR357W, strain rsc2, stronger effect = lower value 1 | locus YLR370C, strain arc18, stronger effect = lower value 1.02 | locus YLR371W, strain rom2, stronger effect = lower value 1.01 | locus YLR384C, strain iki3, stronger effect = lower value 1.02 | locus YML016C, strain PPZ1, stronger effect = lower value 1.03 | locus YML032C, strain rad52, stronger effect = lower value 1.02 | locus YML120C, strain ndi1, stronger effect = lower value 1.02 | locus YML124C, strain tub3, stronger effect = lower value 1.05 | locus YMR058W, strain fet3, stronger effect = lower value 1.03 | locus YMR078C, strain ctf18, stronger effect = lower value 1.03 | locus YMR125W, strain sto1, stronger effect = lower value 1.03 | locus YMR129W, stronger effect = lower value 1.02 | locus YMR205C, strain PFK2, stronger effect = lower value 0.984 | locus YMR223W, strain ubp8, stronger effect = lower value 1.01 | locus YMR231W, strain pep5, stronger effect = lower value 1.01 | locus YMR307W, strain GAS1, stronger effect = lower value 0.909 | locus YNL067W, strain RPL9B, stronger effect = lower value 1.02 | locus YNL071W, strain lat1, stronger effect = lower value 1.01 | locus YNL128W, strain TEP1, stronger effect = lower value 0.874 | locus YNL153C, strain GIM3, stronger effect = lower value 1.02 | locus YNL209W, strain ssb2, stronger effect = lower value 1.03 | locus YNL233W, strain BNI4, stronger effect = lower value 1.03 | locus YNL248C, strain rpa49, stronger effect = lower value 1.01 | locus YNL250W, strain rad50, stronger effect = lower value 1.04 | locus YNL271C, strain bni1, stronger effect = lower value 1.02 | locus YNL298W, strain CLA4, stronger effect = lower value 1.02 | locus YNL307C, strain MCK1, stronger effect = lower value 1.05 | locus YNL322C, strain KRE1 (second series), stronger effect = lower value 0.998 | locus YNR049C, strain mso1, stronger effect = lower value 1.01 | locus YNR052C, strain pop2, stronger effect = lower value 1.03 | locus YOL006C, strain TOP1, stronger effect = lower value 1.17 | locus YOL012C, strain htz1 1.06 | locus YOL147C, strain pex11, stronger effect = lower value 1.03 | locus YOR001W, strain rrp6, stronger effect = lower value 1 | locus YOR061W, strain CKA2, stronger effect = lower value 1 | locus YOR069W, strain VPS5, stronger effect = lower value 1.01 | locus YOR070C, strain gyp1, stronger effect = lower value 1.03 | locus YOR080W, strain dia2, stronger effect = lower value 1.01 | locus YOR083W, strain WHI5, stronger effect = lower value 0.996 | locus YOR106W, strain vam3, stronger effect = lower value 1 | locus YOR136W, strain idh2, stronger effect = lower value 1.04 | locus YOR144C, strain elg1, stronger effect = lower value 1.03 | locus YOR184W, strain ser1, stronger effect = lower value 1 | locus YOR265W, strain rbl2, stronger effect = lower value 1.03 | locus YOR270C, strain vph1, stronger effect = lower value 1.11 | locus YOR290C, strain snf2, stronger effect = lower value 0.991 | locus YOR316C, strain cot1, stronger effect = lower value 1.03 | locus YPL051W, strain arl3, stronger effect = lower value 0.99 | locus YPL078C, strain atp4, stronger effect = lower value 1.02 | locus YPL106C, strain sse1, stronger effect = lower value 1.03 | locus YPL240C, strain hsp82, stronger effect = lower value 1.01 | locus YPR119W, strain clb2, stronger effect = lower value 1.03 | locus YPR141C, strain kar3, stronger effect = lower value 1.05 | locus YPR163C, strain tif3, stronger effect = lower value 1.05 | locus YPR167C, strain met16, stronger effect = lower value 1.04 | strain wtn01, stronger effect = lower value 1.05
active: locus YDL101C, strain DUN1, stronger effect = lower value 0.827 | locus YDR137W, strain rgp1, stronger effect = lower value 0.828 | locus YGL086W, strain mad1, stronger effect = lower value 1.22 [resistant] | locus YIR030C, strain dcg1, stronger effect = lower value 1.1 [resistant] | locus YKL009W, strain mrt4, stronger effect = lower value 1.16 [resistant] | locus YKL068W, stronger effect = lower value 1.19 [resistant] | locus YKL085W, strain MDH1 (second series), stronger effect = lower value 1.24 [resistant] | locus YKL085W, strain MDH1, stronger effect = lower value 1.24 [resistant] | locus YLR418C, strain cdc73, stronger effect = lower value 1.19 [resistant]
